The record followed here is PubChem BioAssay AID602144 (Vanderbilt Specialized Chemistry Center, 2011).

One may read the remaining activity as the signal under treatment as a percentage of the control signal.

Unmarked numbers belong to inactive results. Calls of active or inactive are those of the source. No stated cut-off is given here; in the data, active means remaining activity below about 50%; inactive means the rest.

Chain of Phospholipase D1 (Homo sapiens) (Q13393 whole entry, looked up): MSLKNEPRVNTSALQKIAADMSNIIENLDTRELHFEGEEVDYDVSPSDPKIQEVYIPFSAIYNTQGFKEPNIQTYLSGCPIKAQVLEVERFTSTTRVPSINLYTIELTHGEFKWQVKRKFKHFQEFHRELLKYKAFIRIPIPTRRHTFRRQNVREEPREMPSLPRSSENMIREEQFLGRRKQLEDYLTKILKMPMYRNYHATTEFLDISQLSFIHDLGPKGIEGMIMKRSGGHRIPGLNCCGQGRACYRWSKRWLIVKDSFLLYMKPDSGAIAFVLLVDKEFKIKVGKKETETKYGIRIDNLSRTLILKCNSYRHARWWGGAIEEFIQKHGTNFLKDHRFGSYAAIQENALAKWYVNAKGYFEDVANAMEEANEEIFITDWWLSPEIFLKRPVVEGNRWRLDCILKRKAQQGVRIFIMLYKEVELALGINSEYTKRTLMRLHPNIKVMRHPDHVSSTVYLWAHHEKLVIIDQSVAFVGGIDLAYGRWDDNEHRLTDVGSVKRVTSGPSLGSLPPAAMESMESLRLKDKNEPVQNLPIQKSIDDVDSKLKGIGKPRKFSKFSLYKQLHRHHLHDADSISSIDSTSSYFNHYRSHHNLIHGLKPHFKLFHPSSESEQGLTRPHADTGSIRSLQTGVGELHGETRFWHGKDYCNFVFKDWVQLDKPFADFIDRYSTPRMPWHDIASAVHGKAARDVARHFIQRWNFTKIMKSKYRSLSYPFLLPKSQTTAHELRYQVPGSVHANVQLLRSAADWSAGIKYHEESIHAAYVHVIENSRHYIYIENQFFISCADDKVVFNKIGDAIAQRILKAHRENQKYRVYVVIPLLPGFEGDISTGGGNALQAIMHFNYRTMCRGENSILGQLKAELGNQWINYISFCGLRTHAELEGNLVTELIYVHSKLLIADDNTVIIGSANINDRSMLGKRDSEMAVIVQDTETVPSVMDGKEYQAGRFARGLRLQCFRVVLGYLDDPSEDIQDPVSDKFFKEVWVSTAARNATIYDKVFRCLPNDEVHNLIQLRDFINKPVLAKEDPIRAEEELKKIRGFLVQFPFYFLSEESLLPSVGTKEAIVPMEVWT
Chain of Phospholipase D1 (Homo sapiens) (Q13393 whole entry, looked up): as above

The assay concerns the target Phospholipase D1 (Homo sapiens) (UniProt Q13393). The assay can be described thus: cellular phospholipase D1 activity inhibition – Calu-1 cells, single concentration (AID 602144).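 Further: tested at 200 nM.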 Conditions: cellular PLD1 activity, hits give low values.
For the compound `O=C(NCCN1CC=C(n2nnc3cc(C(F)(F)F)ccc32)CC1)c1cnc2ccccc2c1`, the remaining activity is 44.5% (active).
The value for `C[C@@H](CN1CCC(n2c(=O)[nH]c3cc(Br)ccc32)CC1)NC(=O)c1ccc(F)cc1` was 16.1% (active).
In the case of `C[C@@H](CN1CCC(n2c(=O)[nH]c3cc(I)ccc32)CC1)NC(=O)C1CC1c1ccccc1` (stereo not given in full), the remaining activity was 19.9% (active).
On to `C[C@@H](CN1CCC(n2c(=O)[nH]c3ccccc32)CC1)NC(=O)c1cc2ccccc2s1`, for which the remaining activity is 28% (active).
With `C[C@@H](CN1CCC(n2c(=O)[nH]c3ccccc32)CC1)NC(=O)c1cccnc1`, the remaining activity was 41.1% (active).
For the compound `O=C(NCCN1CCN(c2ccncc2)CC1)c1ccc(F)cc1`, the remaining activity was 126%.
The value for `O=c1[nH]c2ccccc2n1C1CCN(CCNS(=O)(=O)c2ccccc2Br)CC1` was 112%; that for `CC(=O)c1cccc(NC(=O)NCCN2CCC(n3c(=O)[nH]c4ccccc43)CC2)c1` was 137%; that for `COc1cc(C(=O)NCCN2CCN(c3ccncc3)CC2)ccc1N` was 90.7%.
As for `C[C@@H](CN1CCC(n2c(=O)[nH]c3cc(-c4ccccc4)ccc32)CC1)NC(=O)[C@H]1C[C@@H]1c1ccccc1`, the remaining activity is 67.4%.
As for `O=C(NCCN1CCC(n2nnc3ccccc32)CC1)c1ccc2ccccc2c1`, the remaining activity was 19.1% (active).
For `O=c1[nH]c2ccccc2n1C1CCN(CCNC(=S)Nc2ccc(Cl)c(Cl)c2)CC1`, the remaining activity is 170%.
The same measure for `Cc1ccc(C(=O)N[C@@H](C)CN2CCC(n3c(=O)[nH]c4ccc(F)cc43)CC2)cc1`: 27.4% (active); for `O=C(NCCN1CCC2(CC1)CNc1ccccc12)c1ccc2ccccc2c1`: 43.9% (active); for `O=C(NCCN1CCC(n2c(=O)[nH]c3ccccc32)CC1)C1CCCCCCCCCC1`: 85.9%.
For the compound `O=C(CCc1ccc(F)cc1)NCCN1CCC(n2c(=O)[nH]c3ccccc32)CC1`, the remaining activity was 75.2%.
With `O=C(NCCN1CCC(n2c(=O)[nH]c3ccccc32)CC1)NCc1cccc(F)c1`, the remaining activity is 45.6% (active).
The same measure for `C[C@@H](CN1CCC(n2c(=O)[nH]c3ccccc32)CC1)NC(=O)c1cc2ccccc2[nH]1`: 8.14% (active); for `O=C(NCCN1CCC(n2c(=O)[nH]c3ccccc32)CC1)c1cnc2ccccc2n1`: 83.7%.
For `COc1cccc(N2CCN(CCNC(=O)c3ccc(Cl)cc3)CC2)c1`, the remaining activity is 96.1%.
In the case of `O=C1c2ccccc2C(=O)N1CCCN1CCC(n2c(=O)[nH]c3cc(Cl)ccc32)CC1`, the remaining activity is 67.5%.
As for `CCCCS(=O)(=O)NCCN1CCC(n2c(=O)[nH]c3ccccc32)CC1`, the remaining activity is 124%.
The same measure for `C[C@@H](CN1CCC(n2c(=O)[nH]c3ccccc32)CC1)NC(=O)c1cc2cc(F)ccc2[nH]1`: 30.1% (active); for `NC1(CN2CCC(c3nc4ccccc4[nH]3)CC2)CCCC1` (tested in a mixture with another compound): 81.2%.
Turning to `O=C(NCCN1CCC(n2c(=O)[nH]c3cc(Cl)ccc32)CC1)c1ccc(Cl)cc1`, the remaining activity is 7.16% (active).
Consider `C[C@@H](CN1CCC(n2c(=O)[nH]c3cc(-c4ccsc4)ccc32)CC1)NC(=O)[C@H]1C[C@@H]1c1ccccc1`, for which the remaining activity was 41.3% (active).
On to `C[C@@H](CN1CC=C(n2c(=O)[nH]c3ccccc32)CC1)NC(=O)c1ccc2ccccc2c1`, for which the remaining activity was 0.0151% (active).
The same measure for `O=C(NCCN1CCC(n2c(=O)[nH]c3ccccc32)CC1)c1ccc2cccc3c2c1CC3`: 93.4%.
With `O=C(NCCN1CCN(c2ccncc2)CC1)c1ccccc1-c1ccccc1`, the remaining activity is 147%.
`C[C@@H](CN1CCC(n2c(=O)[nH]c3ccccc32)CC1)NC(=O)COc1ccccc1`: the remaining activity was 28.1% (active).
`O=C(NCCN1CCC(n2c(=O)[nH]c3ccccc32)CC1)N1c2ccccc2Sc2ccccc21`: the remaining activity was 89.7%.
With `O=C(NCCN1CCC(C(=O)NCCCN2CCOCC2)CC1)c1ccc2ccccc2c1`, the remaining activity was 68.3%.
On to `C[C@@H](CN1CCC2(C=Cc3ccccc32)CC1)NC(=O)c1cnc2ccccc2c1`, for which the remaining activity was 137%.
Consider `C[C@@H](CN1CCC2(C=Cc3ccccc32)CC1)NC(=O)c1ccc2ccccc2c1`, for which the remaining activity was 102%.
The value for `O=c1[nH]c2ccccc2n1C1CCN(CCNS(=O)(=O)c2ccccc2C(F)(F)F)CC1` was 94.8%; that for `CN(C)c1cccc2c(S(=O)(=O)NCCN3CCC(n4c(=O)[nH]c5ccccc54)CC3)cccc12` was 127%; that for `C[C@@H](CN1CCC2(CC1)CN(S(C)(=O)=O)c1ccccc12)NC(=O)[C@H]1C[C@@H]1c1ccccc1` was 148%.
With `O=C(NCCN1CCC(n2c(=O)[nH]c3ccccc32)CC1)c1cc(-c2ccccc2)no1`, the remaining activity is 62.9%.
The same measure for `Cc1ccc(NC(=S)NCCN2CCC(n3c(=O)[nH]c4ccccc43)CC2)cc1`: 152%.
Turning to `O=C(NCCN1CCC(n2c(=O)[nH]c3ccccc32)CC1)c1cnccn1`, the remaining activity was 76.7%.
